# In the library only some 2.8% were active in any assay of this set; here they are far more common.
# GLP1R inv ag – inverse agonists of human GLP-1 receptor; P43220; HEK293 GLP-1R CRE-luciferase, luminescence, 24 h; GLP-1R form is constitutively active; Potency, µM (highest dose often 38.3 µM), actives largely listed as inhibitors; 410,000 tested, 1.6% active; AID 624417; also: nearly all actives have a fitted effect of over 55% in size
#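 Seeding at 200 cells/uL, 12 h culture, 24 hr compound treatment, then luciferase reagent and a luminescence read; cells are HEK293 stably expressing a constitutively active GLP-1R plus cAMP-responsive luciferase.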
# HEK293 tox – cytotoxicity counter-screen for GLP-1 receptor inverse agonists; Potency, µM (titrated, usually from 38.3 µM), actives largely listed as inhibitors; HEK293 cAMP-luciferase reporter cells, luminescence, 24 h; 410,000 tested, 0.13% active;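 also: loss of luciferase light is scored as toxicity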
#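 1536-well qHTS counterscreen of the MLSMR; 200 cells/uL, 12 h pre-incubation, 23 nL cpd, 24 h at 37 deg C 5% CO2, luciferase detection reagent, 12 min RT, luminescence. Inhibition = undesired.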
# GLP-1R agonist – GLP-1 receptor (human) agonism | P43220 | HEK293 GLP-1R CRE-luciferase, luminescence, 4-6 h; cells express a hypersensitive GLP-1R form | Potency, µM (doses to about 45.6 µM), actives largely listed as activators | 380,000 tested, 0.007% active | AID 624172
# KCNH2 3.1 block – KCNH2 3.1 (human) potassium channel inhibition. U2OS KCNH2 3.1, thallium flux FluxOr; hits give low values. activity change, % (tested at about 1.8 µM). 340,000 tested, 0.95% active. AID 720553;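 active = maximum activity change below -70%; inconclusive = maximum activity change from -70% to -50%; inactive = maximum activity change above -50%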;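 also: thallium influx rate constant from kinetic fluorescence after stimulation buffer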
#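 Thallium flux read-out: FluxOr dye with Red40 quencher in HBSS/HEPES, 45 min at RT. Rate constants from kinetic reads were normalized to positive and negative DMSO controls. Cells: U2OS virally expressing the 3.1 isoform.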
# GLS inh – inhibitors of human glutaminase (GLS). GLS enzymatic activity, qHTS titration. Potency, µM (titrated, usually from 45.5 µM), usual class: inhibitors. 410,000 tested, 0.21% active
#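 hKGA in 45 mM KH2PO4 (pH 8.2), 0.02% Tween-20 with compound, then 1mM L-Glutamine (stock as added) plus glutamate oxidase/HRP/Amplex red coupling mix. Fluorescence read initially and after 30 min at RT; signal change reflects glutamate formation.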
# KCNH2 WT inh – KCNH2 (human, wildtype) channel inhibition | activity change, % at 1.84 µM | U2OS, BacMam KCNH2, thallium flux FluxOr; hits give low values | Q12809 | 340,000 tested, 0.37% active;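 active = maximum activity change below -70%; inconclusive = maximum activity change between -70% and -50%; inactive = maximum activity change above -50%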
# Target sequence (Q12809 whole entry, looked up): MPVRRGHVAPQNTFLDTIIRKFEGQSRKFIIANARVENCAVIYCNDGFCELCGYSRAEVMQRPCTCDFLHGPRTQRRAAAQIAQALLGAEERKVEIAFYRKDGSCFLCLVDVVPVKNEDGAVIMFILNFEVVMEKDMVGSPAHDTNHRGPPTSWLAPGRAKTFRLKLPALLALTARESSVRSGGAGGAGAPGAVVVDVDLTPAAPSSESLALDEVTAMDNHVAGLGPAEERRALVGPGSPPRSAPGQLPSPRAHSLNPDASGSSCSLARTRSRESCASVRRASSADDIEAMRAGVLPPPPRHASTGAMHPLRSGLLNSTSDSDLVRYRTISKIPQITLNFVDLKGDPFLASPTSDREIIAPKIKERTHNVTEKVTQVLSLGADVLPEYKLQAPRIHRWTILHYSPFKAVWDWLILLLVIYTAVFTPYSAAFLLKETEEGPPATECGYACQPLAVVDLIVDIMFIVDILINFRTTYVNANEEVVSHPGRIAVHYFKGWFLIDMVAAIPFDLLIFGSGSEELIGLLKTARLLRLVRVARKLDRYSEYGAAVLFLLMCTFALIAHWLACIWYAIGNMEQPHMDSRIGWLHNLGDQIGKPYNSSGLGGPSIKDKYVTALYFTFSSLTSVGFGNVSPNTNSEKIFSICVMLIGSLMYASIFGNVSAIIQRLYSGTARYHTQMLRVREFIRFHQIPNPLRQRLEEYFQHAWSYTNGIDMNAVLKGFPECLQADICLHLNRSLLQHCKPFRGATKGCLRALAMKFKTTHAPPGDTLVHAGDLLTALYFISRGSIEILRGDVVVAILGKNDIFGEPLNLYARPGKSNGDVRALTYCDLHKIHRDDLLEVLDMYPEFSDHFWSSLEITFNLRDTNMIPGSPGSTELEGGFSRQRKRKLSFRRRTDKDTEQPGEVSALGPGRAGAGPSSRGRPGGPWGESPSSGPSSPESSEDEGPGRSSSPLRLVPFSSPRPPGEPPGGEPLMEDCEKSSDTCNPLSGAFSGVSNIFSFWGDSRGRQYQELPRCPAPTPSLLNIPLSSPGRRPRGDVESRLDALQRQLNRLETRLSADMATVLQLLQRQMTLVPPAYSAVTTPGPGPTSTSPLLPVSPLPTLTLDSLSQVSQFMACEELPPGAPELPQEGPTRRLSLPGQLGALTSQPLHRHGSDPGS
#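 U2OS cells were transduced with wild-type KCNH2 virus (2.03 x 10^8 / mL) for 4 h at room temperature, then cultured overnight at 37 C. Thallium flux was read with FluxOr dye. Rate constants were normalized to DMSO controls.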
# Numbers stand for hits; – = inactive; ? = inconclusive; · = no result given; [ ] = another dose, or the depositor's remark. Unless noted, calls follow the shape of the dose curve; as a rule, active = well fitted curve in the direction sought with a large enough effect; inconclusive = small, poorly fitted or top-dose-only effect, or another doubt; inactive = no such curve, though single readings can be large; an effect the other way counts as inactive or inconclusive.
SMILES,GLP1R inv ag,HEK293 tox,GLP-1R agonist,KCNH2 3.1 block,GLS inh,KCNH2 WT inh
CCc1nc(N2CCN(C(=S)NCCCOC)CC2)c2c3c(sc2n1)CCCC3,11µM,?,–,–,–,–
Cn1c(N)c(C(=O)CSc2nn(-c3ccccc3)c(=S)s2)c(=O)n(C)c1=O,–,–,–,–,–,–
COc1ccc2c(c1)OC[C@H]1[C@H]2N2C(=O)CN(Cc3ccc(Cl)cc3)C(=O)[C@@]2(C)[C@H]1c1ccccc1,11µM,–,–,–,–,–
COc1cc(NS(=O)(=O)c2ccc(NC(=O)c3cccc(F)c3)cc2)nc(OC)n1,–,–,·,·,–,·
O=C(Cn1sc2ccccc2c1=O)Nc1ccc(F)cc1,?,–,–,–,?,–
Nc1cc(OC(=O)c2cccs2)nn1S(=O)(=O)c1ccc(F)cc1,–,–,–,-212.4,–,–
CC(C)Sc1nc2ccc(Br)cc2[nH]1,–,–,–,–,–,–
CN(c1ccc(OCC(=O)N2CCCCC2)cc1)S(=O)(=O)c1cccs1,?,–,–,–,–,–
Cc1ccc(OCC(=O)Nc2nnc(SCc3cc(=O)c4ccccc4[nH]3)s2)cc1C,–,–,·,·,–,·
CCCCCCOc1ccc(C2C(=O)N(C3CCCCC3)CC(=O)N2CCCC)cc1 (centres undefined),?,–,·,·,–,·
CO[C@@]1(NC(=O)CSCC#N)C(=O)N2C(C(=O)O)=C(CSc3nnnn3C)CS[C@@H]21,–,–,–,–,11µM,–
Cc1ccc(C(=O)N2CCN(CCNC(=O)C(=O)Nc3ccc(Cl)cc3)CC2)cc1,–,–,–,-87,–,–
Cc1ccn2c(CC(C)(C)C)c(-c3ccc(F)cc3)nc2c1,7.1µM,–,–,–,–,–
COc1ccc(NC(=O)C(NC(=O)/C=C\c2ccc3c(c2)OCO3)c2ccccc2)cc1 (centres undefined),?,–,·,·,–,·
Nc1ncnc2c1ncn2[C@@H]1O[C@H](CNS(=O)(=O)c2cc3ccccc3s2)[C@@H](O)[C@H]1O,–,–,–,–,–,–
CCC(C)NC(=O)Cn1c(=O)n(CCCC(=O)NCc2ccc(C)cc2)c(=O)c2ccccc21 (centres undefined),–,–,–,·,–,·
CCN(CC)C1CCN(C(=O)c2cc(COc3ccccc3SC)on2)C1 (centres undefined),7.1µM,–,–,?,–,–
COc1ccccc1Nc1nc(N)nc(CN2CCCCC2)n1,–[0.307 µM],–[0.307 µM],–,–,–,–
O=C(NCc1ccco1)C(c1ccncc1)N(C(=O)Cc1cccs1)c1ccccc1 (centres undefined),–,–,–,–,–,–
CC(C)c1ccc(C(=O)CN2C(=O)NC3(CCc4ccccc43)C2=O)cc1 (centres undefined),2.5µM,–,–,–,–,–
CCC(=O)N1CCN(c2ccccc2NC(=S)NC(=O)c2cccc([N+](=O)[O-])c2)CC1,?,–,–,–,–,–
COc1ccc(-c2c(-c3cc(OC)cc(OC)c3)n(C)c3ccc(-c4ccc(S(N)(=O)=O)cc4)cc23)cc1,–,–,–,-89,–,–
CCCN(CC(=O)Nc1ccccc1C)CC(=O)Nc1ccc(Br)cc1F,10µM,–,–,–,–,–
COc1ccc(S(=O)(=O)c2cc3cc(C(C)(C)C)cc(O)c3oc2=O)cc1,?,–,·,·,–,·
Cc1c(Cl)cccc1NS(=O)(=O)c1ccccc1,10µM,–,–,–,–,–
SMILES,GLP1R inv ag,HEK293 tox,GLP-1R agonist,KCNH2 3.1 block,GLS inh,KCNH2 WT inh
COCCn1c(SCC(=O)Nc2ccc(Cl)c(S(=O)(=O)N(C)C)c2)nc2ccccc21,?,–,–,–,–,-117.6
COc1cccc(-c2ccc3c(c2)C2CC3CCN2C(=O)c2ccc(Cl)cc2)c1 (centres undefined),?,–,–,·,–,–
O=C(CNc1cccc(S(=O)(=O)N2CCCCC2)c1)Nc1ccc(C(F)(F)F)cc1,?,–,–,–,–,–
Cc1ccc2c(CN3CCN(Cc4ccccc4)CC3)cc(=O)oc2c1,?,–,–,-108,–,-86
Cc1nnc(N2CCN(c3ccc(Cl)cc3)CC2)c2c1nnn2Cc1ccc(F)cc1,–,–,·,·,–,·
Cc1nc(N)[nH]c(=O)c1CCCNc1ccc([N+](=O)[O-])cc1,–,?,–,-119,–,–
O=C(NCC(=O)c1ccccc1)OCc1ccc([N+](=O)[O-])cc1,–,–,–,–,–,–
Cc1ccc(C(=O)CNc2ccc(Cl)cc2)cc1,–,–,–,-79,–,–
CCOc1cc(S(=O)(=O)N2CCN(c3ccc(F)cc3)CC2)c(OCC)cc1-n1cnnn1,–,–,–,-79,–,-76
CCOc1cc(/C=C2\CCC/C(=C\c3cc(Cl)c(O)c(OCC)c3)C2=O)cc(Cl)c1O,10µM,11µM,–,–,–,–
COc1cc(/C=N/NC(=O)Cn2cnc3ccccc3c2=O)ccc1O,–,–,–,–,20µM,–
Cc1ccc(-c2nn(-c3ccccn3)c(=O)c3ccccc23)cc1C,10µM,–,–,–,–,–
Cc1cc(C)c2c(-n3cccc3)c(C(=O)NCCCN3CCCCC3)sc2n1,–,–,·,·,–,·
O=C(CC1SC(=Nc2ccc(OC(F)F)cc2)N(CCN2CCOCC2)C1=O)Nc1ccccc1 (centres undefined),10µM,–,–,–,–,–
COc1ccccc1C1CCN(Cc2ccc(C)cc2)CC1,–,–,–,-83.5,–,–
N#Cc1ccc(CSc2nnc(NC(=O)c3ccc4ncsc4c3)s2)cc1,–,–,–,–,4µM,–
CCC1CCCCN1CCCNC(=O)C1CCN(Cc2nc(-c3ccc(Cl)cc3)oc2C)CC1 (centres undefined),13µM,5µM,–,–,–,·
Cc1ccc(C)c(Cn2c(=O)n(CCCCC(=O)NCc3ccc4c(c3)OCO4)c(=O)c3ccccc32)c1,–,–,–,·,–,·
Fc1ccc(-c2nc3ccc(Br)cn3c2Cc2ccccc2)cc1,8.9µM,–,–,–,–,–
Cc1ccc(C(=O)CSc2nnc(COc3ccc(C#N)cc3)n2-c2ccccc2)cc1,–,–,–,–,–,–
O=C(NCCc1nc2ccccc2[nH]1)/C(=C/c1ccc(F)cc1)NC(=O)c1ccco1,–,–,–,–,–,-72
O=C(COC(=O)c1cccc(S(=O)(=O)NCc2ccccc2)c1)c1ccccc1,?,–,–,-84.2,–,–
CC(C)NCCCCOc1cccc(Br)c1,7.9µM,–,–,–,–,–
CCN(c1ccccc1)S(=O)(=O)c1ccc(OC)c(NC(=O)Cc2ccc(F)cc2)c1,?,–,–,–,–,–
O=C(NC(=S)Nc1ccccc1N1CCOCC1)c1cccc([N+](=O)[O-])c1,3.5µM,?,–,–,–,–
O=C(NCCC1=CCCCC1)C1CCCN(S(=O)(=O)c2cccnc2)C1 (centres undefined),–,–,–,–,–,–
